High-throughput results (PubChem BioAssay)
MBNL1 CUG block: MBNL1-poly(CUG) RNA binding inhibition | TR-FRET MBNL1-His/biotin-(CUG)12 binding, 665/545 ratio | Potency, µM (series often up to 57.5 µM), inactives show at the top dose activity change, negative = inhibition, usual class: inhibitors | 280,000 compounds, 0.036% hits | AID 2675; active = well fitted inhibition curve with a large enough effect in the signal ratio, with a control signal flat, not every such curve was filed as active; inconclusive = small, poorly fitted or top-dose-only effect, or effect the other way, or a change in a side signal; inactive = no such curve, though single readings can be large or run the other way; the % refers to the signal ratio; note: potency is the fitted concentration of half-maximal effect; % is set by controls: 0 for no effect and ±100 for the full control effect
Target sequence (Q9NR56 whole entry, looked up): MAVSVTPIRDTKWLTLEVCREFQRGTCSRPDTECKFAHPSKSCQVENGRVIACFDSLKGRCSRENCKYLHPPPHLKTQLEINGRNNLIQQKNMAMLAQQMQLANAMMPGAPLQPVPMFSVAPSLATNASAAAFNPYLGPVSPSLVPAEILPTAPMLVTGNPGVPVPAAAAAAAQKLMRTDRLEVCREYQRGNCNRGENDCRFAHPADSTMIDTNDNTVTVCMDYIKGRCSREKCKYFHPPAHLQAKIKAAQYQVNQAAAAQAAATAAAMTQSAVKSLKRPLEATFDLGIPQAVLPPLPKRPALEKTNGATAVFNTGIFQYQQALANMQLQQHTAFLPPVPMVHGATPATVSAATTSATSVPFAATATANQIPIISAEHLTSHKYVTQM
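TR-FRET readout: Ex 340 nm, 665/545 nm emission ratio, normalized to buffer-only (basal) and MBNL1-(CUG)12 controls. Complex of MBNL1-His with Biotin-(CUG)12, compounds 92 nM–58 uM, incubated 60 min at room temperature.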
Mito fusion yeast: inhibitors of mitochondrial division or activators of mitochondrial fusion; S. cerevisiae fusion-defective mutant growth rescue, CellTiterGlo 48 h; Potency, µM (series often up to 46.1 µM), for the others: top-dose growth rescue (activation), most hits filed as activators; 320,000 compounds, 0.23% hits; note: potency is the fitted concentration of half-maximal effect; % of control where 0% means no effect; nearly all actives have a fitted effect of over 45% in size
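Yeast fusion mutant, YPEG (non-fermentable carbon), compound, 48 h at 37C non-permissive; CellTiterGlo added, 10 min RT, luminescence read. Rescued growth = division inhibition.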
Glioma ERSR ind: inducers of ER stress response in human glioma cells | U87-MG GRP78 promoter luciferase reporter, 16 h | 420,000 compounds, 0.02% hits | Potency, µM, without a hit: at the highest dose activation, usual class: activators; note: potency is the fitted concentration of half-maximal effect; series mostly up to about 76 µM; % of control where 0% means no effect; nearly all actives have a fitted effect of over 35% in size
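Stably transfected U87-MG human glioma cells carrying a GRP78-based luminescent sensor were seeded at 1000 cells/well, pin-dosed with compounds and incubated 16 h. Luciferase reagent was then added, and end-point luminescence was read after 10 min at room temperature.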
TCR act: activates T cell receptor signaling; primary human leukocytes, anti-CD3, IL-2 HTRF, 48 h; Potency, µM (highest dose often 9.22 µM), for the others: top-dose activation of IL-2 secretion, usual class: activators; 330,000 tested, under 10 active; note: % of control where 0% means no effect
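Using a-CD3 beads without co-stimulation, primary human leukocytes were exposed to compounds for 48 hr. An HTRF IL-2 kit measured the cytokine, with europium-to-d2 energy transfer producing emission at 665nm upon 320nm excitation.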
ClpP mod: qHTS Assay for Activators of ClpP; purified B. subtilis ClpP, FRET peptide cleavage, 20 min; Potency, µM (top dose mostly 57.5 µM), inactives show top-dose activity change, negative = active; 340,000 compounds, 1.9% hits; ATP-dependent Clp protease proteolytic subunit (Bacillus subtilis (strain 168)), P80244; active = well fitted falling curve with a large enough effect; inconclusive = small, poorly fitted or top-dose-only effect; inactive = no such curve, though single readings can be large or run the other way; note: potency is the fitted concentration of half-maximal effect; the source files actives as falling curves though it sought activators and does not explain the sign; nearly all actives have a fitted effect of over 65% in size
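ClpP 10 microg/mL final, pH 8 Tris/KCl buffer with BSA, glycerol, Tween-20; compound pinned in; FRET-FV substrate; RT 20 min; Ex320/Em430; ΔFRET vs ADEP 5.8 microM, DMSO, no enzyme.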
A-T KAP1 phos: potential ataxia-telangiectasia treatments restoring KAP-1 phosphorylation. F2112 A-T fibroblasts, KAP-1 phosphorylation AlphaLISA; neocarzinostatin DNA damage 30 min before lysis. Potency, µM (series often up to 57.5 µM), inactives show at the highest dose activation, usual class: activators. 320,000 compounds, 0.19% hits; note: potency is the fitted concentration of half-maximal effect; % of control where 0% means no effect; nearly all actives have a fitted effect of over 45% in size
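ATM-like activity read as KAP-1 phosphorylation via AlphaLISA donor/acceptor antibody pairs after lysis and 6 hr at 25C. Cells were ATM-null patient fibroblasts (F2112, hTERT), dosed 60 min, then exposed to the DSB inducer NCS for 30 min.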
* marks the source's active call; other numbers are inactive results; ? = inconclusive; . = not tested or not shown; [ ] = dose if it differs, or a comment. Only some compounds are listed: those with a hit (about 1.8% of all), similar ones and a draw of the others. Unless noted, calls come from the whole dose curve; as a rule, active = well fitted curve in the direction sought with a large enough effect; inconclusive = small, poorly fitted or top-dose-only effect, or another doubt; inactive = no such curve, though single readings can be large; an effect the other way counts as inactive or inconclusive.

SMILES	MBNL1 CUG block	Mito fusion yeast	Glioma ERSR ind	TCR act	ClpP mod	A-T KAP1 phos
c1cc(CN2CCCNCCNCCCNCC2)ccc1CN1CCCNCCNCCCNCC1	.	.	-1%	.	.	.
COc1ccc(NC(C)c2cc(Cl)ccc2O)cc1 (stereo unspecified)	-5%	0%	-8%	3%	3.2µM*	13%
Cc1cccc(C(=O)Nc2ccccc2C(=O)OCC(=O)Nc2ccc(C#N)cc2)c1	38%	1%	0%	0%[46.1 µM]	16µM*	-2%
O=C(NC1CCCCC1)N(CCN1CCCC1)Cc1cc2cc3c(cc2[nH]c1=O)OCCO3	8%	-2%	2%	-22%	35µM*	-6%
CC(C)CC(=O)Nc1ccc(-c2nc3ccccc3c(=O)o2)cc1	-13%	-1%	2%	1%[46.1 µM]	11µM*	5%
COC(=O)c1cc(NS(=O)(=O)c2ccc(NCc3cccnc3)c([N+](=O)[O-])c2)cc(C(=O)OC)c1	2%	2%	-1%	0%[46.1 µM]	28µM*	4%
CCOC(=O)c1ccc(NC(=O)c2nc[nH]c2C(=O)N[C@@H](CC(C)C)C(=O)OC(C)(C)C)cc1	-2%	14%	0%	6%	?	?
Cc1cccc(OCC(=O)Nc2ccc(C(=O)Nc3ccccc3C(=O)O)cc2)c1	.	.	1%	.	-3%	.
O=C(O)CN(c1ccccn1)S(=O)(=O)c1ccc(Cl)cc1	-4%	-1%	-7%	-1%	?	0%
CC(C)(C)c1cc(NC(=O)COC(=O)c2nccnc2N)n(-c2ccccc2)n1	27%	-1%	1%	-4%	22µM*	2%
CC(=O)C[C@H]1c2cc(F)cc(F)c2S(=O)(=O)N1C1CCN(Cc2ccccc2)CC1	.	.	-2%	.	0%	.
COc1ccccc1N1CC(C)(C)C(=O)N(C(=O)c2ccc(C)cc2)C1=S	-13%	-4%	25µM*	-6%	-1%	-10%
COc1ccc(/C=C/c2nccc3ccccc23)cc1OC	.	.	2%	.	-10%	.
CC(C)(C)c1cc(C(=O)NNc2cc(C(F)(F)F)ccc2Cl)n(Cc2ccccc2)n1	.	5%	2%	-7%	3.2µM*	1%
CCOc1ccc(N(C(C)=O)c2nc(C)cc(C)c2C#N)cc1	17%	1%	-1%	0%[46.1 µM]	25µM*	.
Cc1nn(C)c(C)c1N1C(=O)c2cccc3c(N)ccc(c23)C1=O	31%[11.5 µM]	6%	-1%	5%[46.1 µM]	1%	8%
COc1cc2c(cc1NCc1ccccn1)oc1ccccc12	-6%	4%	6%	2%[46.1 µM]	28µM*	-1%
Cc1cc2oc(=O)c(CC(=O)O)c(C)c2c2occ(-c3ccc(F)cc3)c12	.	.	2%	.	28µM*	.
CCOC(=O)N(C)c1ccc(C(O)(C(F)(F)F)C(F)(F)F)cc1	0%	11%	6%	14%	32µM*	-8%
O=C1c2ccccc2NC(c2ccc(F)cc2)N1Cc1ccco1 (stereo unspecified)	-2%	1%	-4%	0%	?	1%
Cc1ccccc1N1C(=O)c2ccccc2N2C(=O)c3ccccc3C12 (stereo unspecified)	1%	14µM*	-3%	-3%	-4%	1%
CCOCCCNC(=O)c1c(NC(=O)c2nc(SCC)ncc2Cl)sc2c1CCCC2	.	.	-3%	.	0%	.
CCOC(=O)CSc1nc(C)c2cc(OC)ccc2n1	24%	-8%	1%	0%	14µM*	-15%
COc1ccc(NC(=O)N2c3ccc(OC)cc3C(C)=CC2(C)C)cc1	17%[11.5 µM]	.	-3%	2%[46.1 µM]	4%	8%
CC1=C(C#N)C(c2cccnc2)C2=C(CCCC2=O)N1 (stereo unspecified)	13%	-2%	-2%	-3%[46.1 µM]	8.9µM*	4%
CCCC[C@H](NC(C)=O)C(=O)N[C@H]1CC(=O)NCCCC[C@@H](C(N)=O)NC(=O)[C@H](Cc2c[nH]c3ccccc23)NC(=O)[C@H](CCCN=C(N)N)NC(=O)[C@@H](Cc2ccccc2)NC(=O)[C@H](Cc2cnc[nH]2)NC1=O	.	.	0%	.	.	.
COc1cc2nc(N3CCCCC3)nc(NC3CCN(C)CC3)c2cc1OC	.	.	.	.	4%	.
